Assay outcomes (PubChem BioAssay)
Abeta yeast res: compounds reversing amyloid beta toxicity in yeast. yeast expressing A-beta42, growth rescue, OD600, 48 h; response scale: 0% DMSO, 100% iron-clioquinol control. Potency, µM (doses to about 46.1 µM), most hits filed as activators. 410,000 tested, 0.063% active. AID 1347071; note: nearly all actives have a fitted effect of over 55% in size
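Yeast A-beta toxicity model in growth medium with pinned compounds, 48 h at 30 C; growth read as absorbance at 600 nm. Normalized to FeCl3/clioquinol equimolar mix (positive) and DMSO (negative).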
FUS suppressor: suppressors of FUS proteinopathy in yeast; S. cerevisiae FUS-expressing, growth rescue, OD600, 24 h; Potency, µM (series often up to 76.6 µM), usual class: activators; 390,000 tested, 0.24% active; AID 1347120; note: nearly all actives have a fitted effect of over 55% in size
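S. cerevisiae expressing FUS from galactose induction served as the toxicity model. Growth after 24hr at 30C, read as absorbance at 600 nm, indicates suppression of toxicity; compounds dosed at several concentrations.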
aSyn rescue: inhibitors of alpha-synuclein toxicity in yeast | Yeast expressing alpha-synuclein, growth rescue, BacTiter-Glo, 24 h | Potency, µM (top dose mostly 46.1 µM), usual class: activators | 370,000 tested, 0.14% active; note: nearly all actives have a fitted effect of over 65% in size
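Rescue of yeast growth: cells expressing toxic alpha-synuclein, induced in galactose at OD600 0.02, incubated with compound 24 h at 30 C. ATP luminescence quantified growth; inhibitors of toxicity appear as activators.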
TDP-43 yeast inh: inhibitors of TDP-43 toxicity in yeast; TDP-43 expressing yeast growth rescue, BacTiter-Glo, 24 h; AID 652104; 410,000 tested, 1.8% active; Potency, µM (titrated, usually from 46.1 µM), hits mostly activators; note: nearly all actives have a fitted effect of over 50% in size
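Yeast expressing TDP-43 (pregrown in raffinose, seeded at OD600=0.02 in galactose medium) exposed to compounds 24 hr at 30 deg C. Growth read by BacTiter-Glo luminescence; rescue of toxicity appears as increased signal.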
Of the large screens only hits and unclear results are named; the others gave an inactive call. Sampled rows, rich in hits. Any-hit rate of the full collection: about 2.1%. Calls come from the whole dose curve; as a rule, active = well fitted curve in the direction sought with a large enough effect; inconclusive = small, poorly fitted or top-dose-only effect, or another doubt; inactive = no such curve, though single readings can be large; an effect the other way counts as inactive or inconclusive.

Cc1cc(C)c(OCC(=O)Nc2nc(-c3ccccn3)cs2)c(C)c1	FUS suppressor inconclusive, aSyn rescue 13µM
N#CC(=C1C=CC(=NO)C(Cl)=C1)c1ccccc1	TDP-43 yeast inh 7.1µM
CCOC(=O)c1c(NC(=O)c2ccc(OCC)c(Br)c2)sc2c1CCCC2	none (no result: aSyn rescue)
COc1cccc([C@@H]2Nc3ccc(C(=O)O)cc3[C@@H]3C=CC[C@@H]32)c1OC	FUS suppressor inconclusive, TDP-43 yeast inh 18µM (no result: aSyn rescue)
COc1ccc(N2CCN(C(=O)c3cn(C4CCCCC4)c(=O)c4c3c3ccccc3n4C)CC2)cc1	FUS suppressor inconclusive (no result: aSyn rescue)
COc1ccc(O)c(-c2cc(-c3ccccc3Cl)[nH]n2)c1	TDP-43 yeast inh 17.8µM
Clc1ccc(-c2nc3ccc(Br)cn3c2Cc2ccsc2)cc1	TDP-43 yeast inh 35.5µM
COc1ccccc1-c1noc(-c2ccc(NCc3ccco3)c([N+](=O)[O-])c2)n1	none (no result: aSyn rescue)
O=C(c1ccc(Br)cn1)N1CCC(Oc2cccnc2)CC1	none (no result: Abeta yeast res, aSyn rescue, TDP-43 yeast inh)
CC1(C)c2ssc(=S)c2-c2ccccc2N1C(=O)CSC1=NCCS1	TDP-43 yeast inh 35µM
CN1CCCN(C(=O)Cc2c(Cl)cccc2Cl)c2nc3ccccc3nc21	TDP-43 yeast inh 22µM
CCC(c1nnnn1-c1ccc2c(c1)OCCO2)N1CCN(c2ccc(F)cc2)CC1 (stereo not drawn)	none
COc1cccc(-n2ccnc2SCC(=O)Nc2cccc3ccccc23)c1	FUS suppressor inconclusive, TDP-43 yeast inh 16µM (no result: aSyn rescue)
COc1ccc(NC(=O)c2cc(-c3cc(F)ccc3OCC3CCCO3)n[nH]2)cc1OC (stereo not drawn)	FUS suppressor inconclusive
COc1ccccc1Nc1nc(-c2cccc([N+](=O)[O-])c2)cs1	TDP-43 yeast inh 22.4µM
COc1cc(/C=C/C(=O)c2ccc(F)cc2)cc(OC)c1OC	TDP-43 yeast inh 14µM
CCOC(=O)[C@]12CCCC=C1N(CCCOC)C(=O)[C@@H]2CC(=O)NCc1ccccc1	none (no result: Abeta yeast res, aSyn rescue, TDP-43 yeast inh)
Cc1cn2c(=O)c(S(=O)(=O)NCc3ccc(F)cc3)c(C)nc2s1	none (no result: aSyn rescue)
Cc1ccc(Nc2nc(CSc3nnc(-c4ccccc4)n3C)cs2)cc1	TDP-43 yeast inh 18µM
COc1cccc(-c2cc(N3CCN(C(=O)c4ccoc4)CC3)n3nc(-c4cccc(Cl)c4)cc3n2)c1	TDP-43 yeast inh 3.55µM
Cc1cc(C(=O)Cn2nc(C(=O)O)c3ccccc3c2=O)c(C)n1-c1ccc(OC(F)F)cc1	FUS suppressor inconclusive
COc1ccc(NCc2cc3cc4c(cc3n(CC(=O)Nc3ccc(C)cc3)c2=O)OCO4)cc1	FUS suppressor 14.1µM
Nc1ccccc1SCc1csc(-c2ccc(Cl)cc2)n1	TDP-43 yeast inh 13µM
Cc1ccc(C)c(N2CCN(c3c(CN4CCCC4)c(=O)oc4ccccc34)CC2)c1	none (no result: aSyn rescue)
C=CCNC(=S)N1CCC2CC1c1c(Cl)cccc12 (stereo not drawn)	Abeta yeast res inconclusive
Cc1csc(NC(=O)c2cc(-c3ccccc3)nc3ccccc23)n1	TDP-43 yeast inh 18µM (no result: FUS suppressor)
COc1ccc(-c2cc(=Nc3ccc(C(=O)O)cc3)c3cc(C)ccc3o2)cc1	TDP-43 yeast inh 17.8µM
COc1ccccc1NCC(O)COc1ccc(C(C)(C)C)cc1 (stereo not drawn)	FUS suppressor inconclusive, aSyn rescue inconclusive
CCOCCn1ccc2c(OCC(=O)Nc3cc(C(F)(F)F)ccc3Cl)cccc2c1=O	TDP-43 yeast inh inconclusive (no result: aSyn rescue)
Cc1cccc(-c2nc3ccccc3c3nncn23)c1	TDP-43 yeast inh 17.8µM
Cc1oc(-c2ccc(Cl)cc2)nc1CSCC(=O)NCc1ccccc1Cl	none (no result: aSyn rescue)
CN(C)c1ccc(CNC(=O)C2CCN(S(=O)(=O)c3ccc4[nH]c(=O)ccc4c3)CC2)cc1	none
Cc1ccc(OCC(=O)Nc2ccc(C)c(S(=O)(=O)N3CCCCC3)c2)c([N+](=O)[O-])n1	TDP-43 yeast inh 14µM
O=C(OCn1nnc2ccccc2c1=O)c1ccc2ncsc2c1	aSyn rescue inconclusive, TDP-43 yeast inh 11µM
N#CC(c1ccccc1)C(CC(=NO)c1ccccc1)c1ccccc1 (stereo not drawn)	aSyn rescue inconclusive, TDP-43 yeast inh 18µM
Cc1noc(C)c1CSc1nc2ccccc2[nH]1	none
CC(=O)c1ccc(OCc2cc(C(=O)N(C)C3CCOC3)no2)cc1 (stereo not drawn)	none
COc1ccc(CNC(=O)C2Cc3c(-c4ccccc4)ccnc3O2)cc1OC (stereo not drawn)	none
CC(C)(C)OC(=O)NCCCC[C@H](NC(=O)c1[nH]cnc1C(=O)Nc1ccc(Cl)cc1)C(=O)OC(C)(C)C	FUS suppressor 16µM
Cc1cc(C(=O)CSc2cccc[n+]2[O-])c(C)n1-c1ccc(OC(F)F)cc1	TDP-43 yeast inh 14µM
Cc1c(F)cccc1NC(=O)C1CCCN1S(=O)(=O)c1ccc(F)cc1 (stereo not drawn)	TDP-43 yeast inh inconclusive (no result: aSyn rescue)
CCNc1nc(NCc2ccc(F)cc2)c2cnn(C)c2n1	none (no result: aSyn rescue)
O=C(CS(=O)(=O)c1nc(-c2ccc(Cl)cc2)cn1-c1ccccc1)Nc1cccc(Cl)c1	FUS suppressor inconclusive, TDP-43 yeast inh inconclusive (no result: aSyn rescue)
COc1ccc(C2C(C#N)=C(N)N(c3ccccc3)C3=C2C(=O)CCC3)cc1Cn1cc([N+](=O)[O-])cn1 (stereo not drawn)	FUS suppressor 25µM
CC[N+](C)(C)c1ccc(/C=C/c2ccc3ccccc3n2)cc1	none (no result: Abeta yeast res, FUS suppressor, TDP-43 yeast inh)
CCOc1ccc(C(c2c(O)cc(C)n(Cc3ccco3)c2=O)N2CCN(C)CC2)cc1 (stereo not drawn)	none (no result: aSyn rescue)
COc1cccc(-c2cc3nc(-c4ccco4)cc(N4CCN(C(C)=O)CC4)n3n2)c1	none (no result: Abeta yeast res, aSyn rescue, TDP-43 yeast inh)
Cc1nc(-c2cccnc2)sc1C(=O)Nc1ccc(C(F)(F)F)cc1	TDP-43 yeast inh 11µM
CCOc1cccc(NC(=O)C2CC(=O)N(CC)C(=Nc3ccc(F)cc3)S2)c1 (stereo not drawn)	Abeta yeast res inconclusive, aSyn rescue inconclusive, TDP-43 yeast inh 22µM
CCOc1ccc(NS(=O)(=O)c2ccc(NS(C)(=O)=O)cc2)cc1	none
COc1ccccc1CNc1nc2cc(-c3ccccc3C)sc2c(=O)n1C	aSyn rescue inconclusive, TDP-43 yeast inh 20µM
